Test results published in PubChem BioAssay (NCATS).
Inconclusive results are not listed. Values without a mark were called inactive. Activity calls are given as the source filed them. Calls follow the shape of the dose curve; as a rule, active = well fitted cell-killing curve with a large enough effect; inconclusive = small, poorly fitted or top-dose-only effect, or effect the other way; inactive = no such curve, though single readings can be large or run the other way.

assay: Quantitative High-Throughput drug screen in 47 multiple myeloma cell lines against the NCATS MIPE library collection: KMS28BM_JCRB cell viability assay (AID 1919874); details: CellTiter-Glo ATP, 48 h; series mostly up to 45.8 µM; viability, % of control: at the top concentration; also: nearly all actives have a fitted effect of over 35% in size
Source text: PI: Beverly A. Mock Ph.D.
Laboratory of Cancer Biology and Genetics,
Center for Cancer Research, National Cancer Institute,
National Institute of Health, Bethesda, Maryland
Drug resistance and disease progression are common in multiple myeloma (MM) patients, underscoring the need for new therapeutic combinations. […] We hypothesized that effective combinations would reduce MYC expression and enhance p16 activity. […] These preclinical data identify potentially useful drug combinations for evaluation in drug-resistant MM and reveal potential mechanisms of combined drug sensitivity.
Described herein is the primary MIPE qHTS used to cherrypick compounds. Validated compounds were then further tested for potential synergistic activiy.
[1] Peat TJ, Gaikwad SM, Dubois W, Gyabaah-Kessie N, Zhang S, Gorjifard S, Phyo Z, Andres M, Hughitt VK, Simpson RM, Miller MA, Girvin AT, Taylor A, Williams D, D'Antonio N, Zhang Y, Rajagopalan A, Flietner E, Wilson K, Zhang X, Shinn P, Klumpp-Thomas C, McKnight C, Itkin Z, Chen L, Kazandijian D, Zhang J, Michalowski AM, Simmons JK, Keats J, Thomas CJ, Mock BA. Drug combinations identified by high-throughput screening promote cell cycle transition and upregulate Smad pathways in myeloma. Cancer Lett. 2023 Aug 1;568:216284. doi: 10.1016/j.canlet.2023.216284. Epub 2023 Jun 24. PMID: 37356470; PMCID: PMC10408729.
SEQUENCE No. (e.g., 1, 2, 3, etc.); […] (e.g., Cells, Incubation, Reagent, etc.); VALUE and DESCRIPTION.
1; Cells; 5 uL; white, solid bottom 1536-well Greiner assay plate.
2; Compounds; 23 nL; Kalypsis pin tool (Wako USA) equipped with a 1536-well pin head to transfer to the assay plates.
3; Incubation; 48 hours; 37C incubation.
4; Reagent;5uL; CellTiter Glo (Promega).
5; Detector; 425V; Luminescence; Viewlux PerkinElmer.
NOTES (numbers refer to Sequence numbers above)
1. The cell-based screening methods employed in this study were like those previously published. Briefly, the corresponding myeloma cell lines were screened in 1,536-well plates with 500 cells, 5-uL per well for inhibition of cell viability (assessed by measuring ATP levels with CellTiterGlo).
2. NCATS MIPE 4.0 library of approved and investigational drugs were added using the Kalypsis pin tool. Wells treated with DMSO only for 100% viability and media only for 0% viability were used as controls.
3. The assay plates were covered and incubated for 48 hours in a 37C, 5% CO2 incubator with controlled humidity.
4. After 48 hours, CellTilter-GloTM luminescent substrate mix (Promega) reagent was added to the assay plate and plates we incubated for 5 min at room temperature.
5. Signal was measured as median relative luminescence units on a ViewLux (PerkinElmer) multiplate reader.
[1] Heske CM, Davis MI, Baumgart JT, Wilson K, Gormally MV, Chen L, Zhang X, Ceribelli M, Duveau DY, Guha R, Ferrer M, Arnaldez FI, Ji J, Tran HL, Zhang Y, Mendoza A, Helman LJ, Thomas CJ. Matrix Screen Identifies Synergistic Combination of PARP Inhibitors and Nicotinamide Phosphoribosyltransferase (NAMPT) Inhibitors in Ewing Sarcoma. Clin Cancer Res. 2017 Dec 1;23(23):7301-7311. doi: 10.1158/1078-0432.CCR-17-1121. Epub 2017 Sep 12. PMID: 28899971; PMCID: PMC6636827.
Potency is read from the fitted curve at half-maximal effect.

| Compound | Potency | viability, % of control [%] |
| --- | --- | --- |
| Cc1nc2cnc3ccc(C#Cc4cccnc4)cc3c2n1-c1ccc(C(C)(C)C#N)cc1 | 372 nM (active) | – |
| O=C(CCCCCCNC(=O)c1cnc(N(c2ccccc2)c2ccccc2)nc1)NO | 4180 nM (active) | – |
| Cc1ccc(-c2ncn(-c3ccc(Nc4nccc(-c5cccc(N6CCOCC6)c5)n4)cc3)n2)cn1 | 74.3 nM (active) | – |
| CN(C)CC=CC(=O)Nc1cc2c(Nc3ccc(F)c(Cl)c3)ncnc2cc1O[C@H]1CCOC1 | 11800 nM (active) | – |
| Cn1cncc1[C@@](N)(c1ccc(Cl)cc1)c1ccc2c(c1)c(-c1cccc(Cl)c1)cc(=O)n2C | 20900 nM (active) | – |
| O=C(NC1CCNCC1)c1[nH]ncc1NC(=O)c1c(Cl)cccc1Cl | 264 nM (active) | – |
| Nc1nc(Nc2ccc(S(N)(=O)=O)cc2)nn1C(=O)c1c(F)cccc1F | 6620 nM (active) | – |
| Cc1cc(Nc2ncnc3ccc(-c4ccc(CNCCS(C)(=O)=O)o4)cc23)ccc1Oc1ccn2ncnc2c1 | 16600 nM (active) | – |
| CC(C)=CCCC(C)=CCCC(C)=CCSc1ccccc1C(=O)O | 5900 nM (active) | – |
| O=C(Nc1ncc(-c2cc(C(F)F)nn2-c2c(Cl)cccc2Cl)s1)C1CC1 | 296 nM (active) | – |
| C=CC(=O)Nc1cc2c(Nc3ccc(F)c(Cl)c3)ncnc2cc1OCCCN1CCOCC1 | 5260 nM (active) | – |
| CN(C1CCc2c(c3ccccc3n2CC(=O)O)C1)S(=O)(=O)c1ccc(F)cc1 (stereo not given) | 296 nM (active) | – |
| Cc1[nH]c2ccccc2c1CCNCc1ccc(C=CC(=O)NO)cc1 | 52.6 nM (active) | – |
| CCCn1c(=O)c2[nH]c(-c3cnn(Cc4cccc(C(F)(F)F)c4)c3)nc2n(CC)c1=O | – | 114 |
| CC1COC2(CCN(c3nc(=O)c4cc(C(F)(F)F)cc([N+](=O)[O-])c4s3)CC2)O1 (stereo not given) | – | 111 |
| C=CC(=O)Nc1cccc(Oc2nc(Nc3ccc(N4CCN(C)CC4)cc3)ncc2Cl)c1 | 14800 nM (active) | – |
| Cc1cc(C(=O)N2CCN(c3cccc(Cl)c3)CC2)n(-c2ccccc2)n1 | 132 nM (active) | – |
| O=c1[nH]nc(Sc2ncc([N+](=O)[O-])s2)n1-c1ccc2c(c1)OCCO2 | 2960 nM (active) | – |
| O=C(CCCCCCC(=O)Nc1ccc([C@H]2O[C@@H](CSc3nc(-c4ccccc4)c(-c4ccccc4)o3)C[C@@H](c3ccc(CO)cc3)O2)cc1)NO | 13200 nM (active) | – |
| COc1cccc(-c2ccc(NC(=O)C3=C(C(=O)O)CCC3)c(F)c2)c1 | 18700 nM (active) | – |

| Compound | Potency | viability, % of control [%] |
| --- | --- | --- |
| CC(C)[C@H](C(=O)Nc1ccc(C(=O)NO)cc1)c1ccccc1 | 526 nM (active) | – |
| Nc1ccn([C@@H]2O[C@H](CO)[C@H](O)C2(F)F)c(=O)n1 | 5260 nM (active) | – |
| Cc1ccc(NC(=O)C2(c3ccc4c(c3)OC(F)(F)O4)CC2)nc1-c1cccc(C(=O)O)c1 | 41.8 nM (active) | – |
| CC(C)c1cnn2c(NCc3ccccc3)cc(N[C@@H](CO)[C@H](O)CO)nc12 | 296 nM (active) | – |
| CCS(=O)(=O)c1cccc(-c2cc(C(=O)NC3CCN(C)CC3)c(C)c3[nH]c4ncc(C)cc4c23)c1 | 833 nM (active) | – |
| CNC(=O)CN1CCC(Oc2cc3c(Nc4cccc(Cl)c4F)ncnc3cc2OC)CC1 | 18.7 nM (active) | – |
| CC1=C(CO)C(=O)O[C@@H]([C@@H](C)[C@H]2CC[C@H]3[C@@H]4C[C@H]5O[C@]56[C@@H](O)C=CC(=O)[C@]6(C)[C@@H]4CC[C@]23C)C1 | 132 nM (active) | – |
| CN(C)Cc1c(C(=O)NCCOc2ccc(C(=O)NO)cc2)oc2ccccc12 | 418 nM (active) | – |
| CN1CCN(c2cc(C(=O)Nc3ccc4c(c3)-c3c(c(C(N)=O)nn3-c3ccc(F)cc3)CC4)c(Cl)cn2)CC1 | 8330 nM (active) | – |
| NC1(Cc2ccc(Cl)cc2)CCN(c2ncnc3[nH]ccc23)CC1 | 4180 nM (active) | – |
| Cc1cc(CN2CCN(c3c(Br)cnc4nc(-c5ccc(N6CCN(C)CC6)cc5)[nH]c34)CC2)no1 | 2960 nM (active) | – |
| COc1c(OCCCN2CCOCC2)ccc2c3n(c(=NC(=O)c4cnc(N)nc4)nc12)CCN3 | 115 nM (active) | – |
| C[C@H]1C[C@@H]2[C@@H]([C@@H](O)C[C@@]3(C)[C@H]2CC[C@]3(O)C(=O)CO)[C@@]2(C)C=CC(=O)C=C12 | – | 99.9 |
| O=C(C=Cc1c(C(=O)O)[nH]c2cc(Cl)cc(Cl)c12)Nc1ccccc1 | – | 127 |
| CN(C)CCCN=c1c2ccccc2n(C)c2[nH]c(=O)n(C)c(=O)c12 | 16600 nM (active) | – |
| COc1ccc(-c2cc3c(C)nc(N)nc3n(C3CCC(OCCO)CC3)c2=O)cn1 (stereo not given) | 59 nM (active) | – |
| CC(NCc1ccc2c(c1)nc(NC(=O)c1ccc(-c3cn[nH]c3)s1)n2CC(C)(C)O)C(C)(C)C (stereo not given) | 332 nM (active) | – |
| CC(O)C1C(=O)N2C(C(=O)O)=C(SC3CNC(C(=O)N(C)C)C3)C(C)C12 (stereo not given) | – | 110 |
| CCN1CCN(CC(=O)Nc2ccc(-c3cccc4c(=O)cc(N5CCOCC5)oc34)c3sc4ccccc4c23)CC1 | 4690 nM (active) | – |
| CNC(=O)c1cc(Oc2ccc(NC(=O)Nc3cc(C(C)(C)C)nn3-c3ccc4ncccc4c3)c(F)c2)ccn1 | 9350 nM (active) | – |
